Source: PubChem (National Center for Advancing Translational Sciences (NCATS))
RE007 growth inh: less growth of the S. pombe RE007 Vpr strain; S. pombe RE007 Vpr strain, BacTiter-Glo ATP luminescence, 24 h; Potency, µM (highest dose often 92.2 µM), for inactives: top-dose activity change, negative = less growth, most hits filed as inhibitors; 0.21% of 360,000 active; active = well fitted falling curve with a large enough effect; inconclusive = small, poorly fitted or top-dose-only effect; inactive = no such curve, though single readings can be large or run the other way; also: potency is read from the fitted curve at half-maximal effect; % is scaled to controls: 0 for no effect and ±100 for the full control effect; nearly all actives have a fitted effect of over 50% in size
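Fission yeast RE007 carrying one integrated HIV-1 vpr copy, seeded at OD 0.01 in PMG+AL medium with 23 nL pinned compound. Grown 24 h at 30 degrees; viability read by BacTiter-Glo luminescence after 5 min.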
FBPA Giardia inh: inhibitors of Giardia lamblia fructose-1,6-bisphosphate aldolase. purified Giardia FBPA. Potency, µM (titrated, usually from 59.6 µM), for inactives: top-dose activity, negative = inhibition, hits mostly inhibitors. 0.71% of 290,000 active. AID 2451; also: potency is read from the fitted curve at half-maximal effect; % is scaled to controls: 0 for no effect and ±100 for the full control effect; nearly all actives have a fitted effect of over 55% in size
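40 nM FBPA preincubated 10 min at RT with compound (up to 57.5 uM final), then substrate plus GAPDH/TPI/NAD/arsenate coupling and diaphorase/resazurin added. Fluorescence read after 20 min at RT, 525/598 nm.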
LmPK inh: inhibitors of Leishmania mexicana pyruvate kinase | Q27686 | purified LmPK, Kinase-Glo ATP luminescence, 1 h | Potency, µM (doses to about 57.5 µM), inactives show at the top dose activity change, negative = inhibition, usual class: inhibitors | 0.37% of 290,000 active | AID 1721; also: potency is read from the fitted curve at half-maximal effect; % is scaled to controls: 0 for no effect and ±100 for the full control effect
Target sequence (Q27686 whole entry, looked up): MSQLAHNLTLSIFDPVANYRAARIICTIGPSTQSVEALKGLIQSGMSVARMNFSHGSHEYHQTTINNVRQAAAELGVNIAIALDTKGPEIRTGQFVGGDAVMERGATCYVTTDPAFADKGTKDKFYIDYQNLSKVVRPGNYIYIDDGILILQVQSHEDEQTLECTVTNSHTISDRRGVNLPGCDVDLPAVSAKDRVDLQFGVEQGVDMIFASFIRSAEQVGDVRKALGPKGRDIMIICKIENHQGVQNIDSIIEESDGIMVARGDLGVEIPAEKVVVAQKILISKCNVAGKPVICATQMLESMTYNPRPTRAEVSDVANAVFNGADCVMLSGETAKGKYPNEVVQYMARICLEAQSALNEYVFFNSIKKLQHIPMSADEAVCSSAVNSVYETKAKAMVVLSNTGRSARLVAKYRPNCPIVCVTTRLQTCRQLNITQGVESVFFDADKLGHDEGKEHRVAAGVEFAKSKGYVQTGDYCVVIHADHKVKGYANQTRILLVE
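0.1 nM LmPK, 0.5 mM PEP, 0.1 mM ADP; 50 mM imidazole pH 7.2, 7 mM MgCl2, 50 mM KCl; 1 h RT. Kinase-Glo luminescence readout, normalized to no-enzyme (full inhibition) and uninhibited wells.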
Tb PYK inh: T. brucei pyruvate kinase inhibition. TbPYK enzyme, Kinase-Glo Plus ATP luminescence, 45 min. Potency, µM (series often up to 76.8 µM), for the others: at the highest dose activity, negative = inhibition, usual class: inhibitors. 0.12% of 410,000 active; also: potency is read from the fitted curve at half-maximal effect; % is scaled to controls: 0 for no effect and ±100 for the full control effect; nearly all actives have a fitted effect of over 50% in size
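TbPYK + substrate in 50 mM TEA pH 7.2, 100 mM KCl, 10 mM MgCl2, 0.05% BSA, 0.01% Tween-20; cpd pinned; ADP 130 uM final; 45 min RT; Kinase-Glo Plus 10 min; luminescence endpoint.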
LmPK confirm: Inhibits Leishmania mexicana pyruvate kinase, confirmation | purified LmPK, Kinase-Glo ATP luminescence, 1 h | 40% of 150 active | Potency, µM (highest dose often 57.5 µM), without a hit: at the top dose activity change, negative = inhibition, hits mostly inhibitors | AID 2559 | shares compounds with LmPK inh;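 active = compounds giving a full or partial concentration-response curve, as inhibitors or activators; inconclusive = weak, top-dose-only or unclear curve responses; inactive = no response at any tested dose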
* marks the source's active call; other numbers are inactive results; ? = inconclusive; nt = no result given; [ ] = dose if it differs, or a comment. Only some compounds are listed: those with a hit (about 0.95% of all), similar ones and a draw of the others. Unless noted, calls follow the shape of the dose curve; as a rule, active = well fitted curve in the direction sought with a large enough effect; inconclusive = small, poorly fitted or top-dose-only effect, or another doubt; inactive = no such curve, though single readings can be large; an effect the other way counts as inactive or inconclusive.

SMILES	RE007 growth inh	FBPA Giardia inh	LmPK inh	Tb PYK inh	LmPK confirm
CCc1ccc(NC(=S)Nn2cnnc2)cc1	-17%	-25%	-5%	?	nt
O=C(Nc1ccc(N2CCOCC2)cc1)c1cn2ccccc2n1	-25%	9%	2.8µM*	?	16µM*
O=C1C(c2cc(=O)c3ccccc3[nH]2)=C(O)c2ccccc21	-21%	?	4µM*	8.9µM*	?
O=C(NC(=O)c1ccccc1)Nc1ccccn1	nt	nt	4.5µM*	nt	13µM*
COc1cccc(NC(=O)CSc2nc3ccccc3cc2Cc2ccccc2)c1	4%	2%	1%	-5%	3%
Cc1ccccc1N=CC1=C(O)c2ccccc2C1=O	?	-12%	4µM*	?	15µM*
COc1cccc(NC(=O)c2ccccc2)c1	-18%	nt	nt	-10%	nt
N/C(=N\OC(=O)c1ccccc1Cl)c1ccncc1	?	-9%	1%	-1%	nt
O=C(Nc1ccc2c(c1)OCCO2)c1ccccn1	?	-3%	5µM*	?	18µM*
CCOC(=O)c1c(NC(C)=O)sc2c1CCN(Cc1ccccc1)C2	-8%	?	-4%	1%	nt
COc1ccc(C(=O)Nc2cccc(OC)c2)cc1	?	-16%	?	?	?
O=C1c2ccccc2-c2nnc(-c3ccccc3)cc21	?	-10%	2.8µM*	?	7.3µM*
O=C(/C=C/c1ccc2c(c1)OCO2)c1ccccn1	?	?	5µM*	?	21µM*
CCCn1nnc(NC(=O)/C=C/c2ccco2)n1	-1%	5%	-1%	-4%	nt
COc1ccccc1CN1CCN(Cc2ccc(Cl)cc2)CC1	3%	?	1%	-15%	nt
CCc1ccc(-n2nc3ccc(NC(=O)COc4ccc(OC)cc4)cc3n2)cc1	nt	nt	nt	-10%	nt
CC(C)(C)NC(=O)C(c1ccncc1)N(C(=O)Cn1nnc(-c2ccc(F)cc2)n1)c1ccccc1 (stereo not given)	5%	-27%	8.9µM*	0%	-6%
CSc1cccc(NC(=S)N2CCC(N(C)C(C)C)CC2)c1	12%	1%	10%	-2%	nt
CC(=O)Oc1ccc(-c2nc(-c3cccnc3)no2)cc1	-23%	1%	5µM*	0%	5.8µM*
N#CCc1ccc(NC(=O)c2ccc(S(=O)(=O)N3CCOCC3)cc2)cc1	-24%	nt	-3%	-5%	nt
Cc1ccnc(NC(=O)c2cc3ccccc3oc2=O)c1	-3%	2%	7.9µM*	-10%	?
Cc1cc(Br)ccc1NC(=O)C(NS(=O)(=O)c1cccs1)c1ccccc1 (stereo not given)	nt	nt	nt	0%	nt
COc1ccc(CCNC(=O)Cn2nnc(-c3ccc(C(F)(F)F)cc3)n2)cc1OC	nt	nt	nt	0%	nt
Cc1ccsc1C(=O)Nc1nc2ccccc2[nH]1	?	-9%	2.8µM*	?	21µM*
COc1cccc(Cc2nc3ccccc3nc2SCC(=O)N2CCc3ccccc32)c1	nt	nt	nt	3%	nt
SMILES	RE007 growth inh	FBPA Giardia inh	LmPK inh	Tb PYK inh	LmPK confirm
CCOc1ccc(NC(=O)Nc2ccccc2C(N)=O)cc1	?	2%	3.2µM*	-15%	10µM*
O=C(Nc1nc2ccccc2[nH]1)c1ccccc1F	6.3µM*	-11%	3.2µM*	?	6.5µM*
Cc1ccc(S(=O)(=O)/N=C2/C=C(Sc3ncn[nH]3)C(=O)c3ccccc32)c(C)c1	nt	1.6µM*	7.9µM*	nt	?
O=Cc1ccc(O)cc1O	5%	4%	-11%	-7%	nt
COC(=O)CC1Oc2ccc(Cl)cc2-n2cc(-c3ccc(F)cc3)nc21 (stereo not given)	nt	nt	nt	-3%	nt
CC/C=C\CC[C@H](OC(=O)c1ccc(Br)cc1)C1=CCCCC1=O	nt	-2%[12.9 µM]	nt	nt	nt
N#Cc1cccc(NC(=O)C2CCN(S(=O)(=O)c3ccc4[nH]c(=O)ccc4c3)CC2)c1	nt	nt	nt	-2%	nt
CCOC(=O)c1c(NC(=O)CCS(=O)(=O)c2ccccc2)sc2c1CCN(C(C)C)C2	9%	-8%	5%	-12%	nt
Oc1ccc(/C=C/c2ccc3cccc(O)c3n2)cc1Br	?	10%	2%	3%	nt
O=c1cc(Cc2ccccc2)[nH]c(=S)[nH]1	0%	?	-1%	3%	nt
Cc1ccc(Cn2nnc3c(=O)[nH]c(C4CCCN(C(=O)Nc5ccc(F)cc5F)C4)nc32)cc1 (stereo not given)	7%	-3%	9%	0%	7%
Cc1ccc(C)c(OC2=NS(=O)(=O)c3ccccc32)c1	-9%	3%	10µM*	-19%	?
CCOc1ccc(N2C(=O)CN=C2Nc2ccccc2Cl)cc1	-15%	nt	3%	-4%	2%
CCOC(=O)C1CCCN(C(=O)c2ccc3c(c2)N(Cc2ccccc2F)C(=O)c2ccccc2S3=O)C1 (stereo not given)	nt	nt	nt	0%	nt
COc1ccc(-c2[nH]c(-c3ccc(O)cc3)nc2-c2ccccc2)cc1	nt	nt	nt	1%	nt
Cc1occc1C(=O)N/N=C/c1ccc2c(c1)OCO2	?	-7%	4.5µM*	?	16µM*
COc1ccc(/C(O)=C2\C(=O)C(=O)N(Cc3ccco3)C2c2cc(OC)ccc2OC)cc1 (stereo not given)	-14%	-25%	0%	-8%	nt
CC(C)N(Cc1ccccc1)C(=O)CSc1nccn1C	8%	1%	3%	3%	nt
O=C(NNC(=O)c1cnccn1)c1cccc([N+](=O)[O-])c1	-1%	7%	1%	-5%	nt
O=CN/C=C/c1cc(O)ccc1O	-3%	?	4.5µM*	-21%	?
O=C(CSc1cccc(C(F)(F)F)c1)Nc1nnc(C2CC2)s1	6%	nt	nt	-9%	nt
Cc1ccc(C(=O)O/N=C(\N)c2ccccc2)c(Cl)c1	?	-5%	4.5µM*	?	18µM*
COC(=O)c1cc2sc(Cl)cc2n1Cc1nc(-c2ccccc2C)oc1C	nt	nt	nt	-14%	nt
CCOC(=O)c1ccc(NC(=O)Nc2ccc3c4c(cccc24)C(=O)N3CC)cc1	3%	-15%	2%	-12%	2%
COc1ccc(/C(O)=C2/C(=O)C(=O)N(Cc3cccnc3)C2c2ccco2)cc1OC (stereo not given)	4%	9%	0%	0%	4%
SMILES	RE007 growth inh	FBPA Giardia inh	LmPK inh	Tb PYK inh	LmPK confirm
COC(=O)c1ccc(Nc2nc(C)cc(C)n2)cc1	1%	4%	-5%	-3%	-5%
Cc1ccc(C(=O)n2c(N)nc3ccccc32)cc1	0%	0%	5µM*	-25%	33µM*
Cc1ccnc(NC(=O)c2ccc3c(c2)OCO3)c1	?	-10%	14µM*	?	16µM*
Oc1ccc(C23CC4CC(CC(C4)C2)C3)cc1O	?	-6%	0.28µM*	?	-13%
CCOC(=O)Cc1csc(NC(=S)NC(=O)c2ccc([N+](=O)[O-])cc2)n1	2%	?	7.1µM*	-3%	?
O=C1CN=C(Nc2ccccc2Cl)N1c1ccccc1	3%	nt	-3%	-3%	nt
